# Shown are actives, neighbours in structure and some others; about 12% of the full set was active somewhere.
# HP1b chromo inh = blocks HP1-beta chromodomain binding to methylated histone tails. P83916. AlphaScreen HP1-beta / biotin-H3K9me3 peptide binding. Potency, µM (top dose mostly 114 µM), usual class: inhibitors. actives 0.56% (n = 390,000). AID 540317; further: nearly all actives have a fitted effect of over 70% in size
#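 HP1-beta protein (50 nM final) preincubated 30 min at room temperature with biotinylated H3(1-18)K9me3 peptide (50 nM) in PBS pH 7.4, 0.01% Tween-20, then compound added for 30 min. AlphaScreen streptavidin donor/nickel chelate acceptor beads (10 ug/mL final), 30 min dark, luminescence read.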
# BAZ2B block = blocks human BAZ2B | Q9UIF8 | AlphaScreen BAZ2B-H3K14Ac peptide displacement | Potency, µM (top dose mostly 114 µM), most hits filed as inhibitors | actives 4.4% (n = 360,000); further: nearly all actives have a fitted effect of over 60% in size
#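 Protein-peptide AlphaScreen: BAZ2B 50 nM, b-H3K14Ac 50 nM, 1x PBS pH 7.4 + 0.01% Tween-20. Preincubation 30 min RT; cpd 30 min RT (top 110 uM); beads 20 min RT, light-protected.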
# PLK1 PBD inh = inhibitors of human PLK1 polo-box domain binding | AID 720504 | Plk1 PBD binding of FITC phosphopeptide, fluorescence polarization | Potency, µM, actives largely listed as inhibitors | actives 2.8% (n = 360,000); further: series mostly up to about 57 µM; nearly all actives have a fitted effect of over 65% in size
# JMJD2A Tudor inh = inhibitors of human JMJD2A Tudor domain; O75164; AlphaScreen JMJD2A-Tudor / H3K4me3 peptide binding; Potency, µM (top dose mostly 114 µM), usual class: inhibitors; actives 4.4% (n = 390,000); further: nearly all actives have a fitted effect of over 50% in size
# Target sequence (O75164 whole entry, looked up, the tested form may be a part): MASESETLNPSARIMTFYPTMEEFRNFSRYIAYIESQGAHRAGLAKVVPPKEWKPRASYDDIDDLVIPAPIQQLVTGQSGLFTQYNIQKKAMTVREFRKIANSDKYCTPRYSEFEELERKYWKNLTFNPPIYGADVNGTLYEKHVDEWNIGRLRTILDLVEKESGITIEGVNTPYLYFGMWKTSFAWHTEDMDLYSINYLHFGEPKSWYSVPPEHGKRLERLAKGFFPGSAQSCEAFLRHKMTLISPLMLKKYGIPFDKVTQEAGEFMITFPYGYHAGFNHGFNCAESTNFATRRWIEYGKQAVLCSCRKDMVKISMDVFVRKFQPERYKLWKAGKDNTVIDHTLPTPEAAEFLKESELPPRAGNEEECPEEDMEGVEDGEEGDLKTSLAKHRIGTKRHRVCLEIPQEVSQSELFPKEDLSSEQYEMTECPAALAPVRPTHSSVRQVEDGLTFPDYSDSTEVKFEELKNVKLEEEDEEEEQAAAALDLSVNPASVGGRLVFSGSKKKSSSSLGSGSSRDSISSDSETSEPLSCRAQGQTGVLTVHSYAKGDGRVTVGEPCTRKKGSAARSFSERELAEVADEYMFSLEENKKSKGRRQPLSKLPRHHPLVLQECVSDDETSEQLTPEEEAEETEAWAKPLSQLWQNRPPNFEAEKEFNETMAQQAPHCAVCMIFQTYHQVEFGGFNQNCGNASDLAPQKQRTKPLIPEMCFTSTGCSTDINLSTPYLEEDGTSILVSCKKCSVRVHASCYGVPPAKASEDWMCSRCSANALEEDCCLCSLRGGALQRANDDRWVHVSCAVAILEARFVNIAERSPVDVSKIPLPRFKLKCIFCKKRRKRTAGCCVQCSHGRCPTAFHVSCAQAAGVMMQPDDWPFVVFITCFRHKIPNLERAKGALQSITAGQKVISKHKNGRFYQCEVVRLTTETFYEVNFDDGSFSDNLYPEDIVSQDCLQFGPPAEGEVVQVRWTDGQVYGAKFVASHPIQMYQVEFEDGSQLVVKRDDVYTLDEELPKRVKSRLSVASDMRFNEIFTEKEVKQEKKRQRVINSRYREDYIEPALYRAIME
# G9a block = inhibitors of human histone lysine methyltransferase G9a; Q96KQ7; G9a H3K9 monomethylation, AlphaScreen, 2 h; Potency, µM (series often up to 102 µM), most hits filed as inhibitors; actives 8.8% (n = 350,000); AID 504332; further: nearly all actives have a fitted effect of over 75% in size
#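 G9a (20 nM) was preincubated 15 min with compound, then reacted 2 h at room temperature with 500 nM biotin-H3K9 peptide and 20 µM SAM. Monomethyl-H3K9 detected by AlphaScreen using anti-H3K9me1 antibody.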
# Sfp inh = blocks B. subtilis Sfp PPTase activity | Potency, µM, actives largely listed as inhibitors | Biochemical Sfp PPTase activity, qHTS | actives 3.5% (n = 310,000) | Q9F4F7;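 further: the enzyme is Sfp with the accession as filed and its product quenches rhodamine fluorescence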
#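 Fluorescence-quenching assay: 15 nM Sfp-PPTase preincubated 15 min at room temperature with compound, then 5 uM rhodamine-CoA and 12.5 uM BHQ-2-labelled YbbR peptide added. Fluorescence (ex 525/em 598 nm) read at start and after 30 min; difference gives rate.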
# Hits are given with their value; i = inactive; ? = inconclusive; nt = not tested or not shown; [ ] = another dose, or the depositor's remark. The call rests on the fitted dose curve; in most records, active means well fitted curve in the direction sought with a large enough effect; inconclusive means small, poorly fitted or top-dose-only effect, or another doubt; inactive means no such curve, though single readings can be large; an effect the other way counts as inactive or inconclusive.
SMILES,HP1b chromo inh,BAZ2B block,PLK1 PBD inh,JMJD2A Tudor inh,G9a block,Sfp inh
COCc1nnc(NC(=O)c2cc(C(=O)OC)cc([N+](=O)[O-])c2)s1,i,i,i,i,i,i
Cc1ccc2nc(NC(=O)CCn3c(=O)sc4ccccc43)sc2c1,i,i,i,i,?,i
Nc1ccccc1SCc1ccccc1Cl,i,i,15µM,i,?,20µM
COc1ccc(CN2CCN(c3ccccc3OC)CC2)cc1OC,?,50µM,i,22µM,nt,i
CCC1=C2CC[C@H]3C(=O)N(c4ccccc4)C(=O)[C@H]3[C@H]2[C@@]2(Cc3ccccc3)C(=NCCOC)OC(=O)N2C1=O,nt,nt,nt,nt,nt,i
O=C(CCN1C(=O)c2ccccc2C1=O)Nn1cnnc1,i,i,i,i,i,i
CC1CCN(C(=O)C2CCN(CCCc3ccccc3)CC2)CC1,nt,?,nt,nt,14µM,i
O=C(c1ccncc1)N(c1ccc2oc3c(c2c1)CCCC3)S(=O)(=O)c1ccc(F)cc1,i,?,i,i,79µM,i
Cc1onc(-c2c(F)cccc2Cl)c1C(=O)N1CCSCC1,i,i,i,i,50µM,i
CCN(CC)c1cc(C)nc2nc(-c3ccc(C)cc3)nn12,i,i,nt,i,i,nt
O=C(CCNS(=O)(=O)c1ccc2c(c1)CCN2C(=O)C1CC1)N1CCN(c2ccc(F)cc2)CC1,i,i,nt,44.7µM,i,nt
O=C1CC(N2CCCc3ccccc32)C(=O)N1c1ccccc1 (stereo not given),i,i,i,i,40µM,i
COC(=O)c1c(NC(=O)COc2ccc(Cl)cc2C)sc2c1CCCCC2,i,i,nt,i,7.9µM,nt
COc1cc(-c2nnc(SCC(=O)c3ccccc3)o2)cc(OC)c1OC,i,i,i,i,i,i
Cc1ccc(-n2sc3ccccc3c2=O)cc1S(=O)(=O)N1CCCCC1,?,5.6µM,0.84µM,7.9µM,0.89µM,1.6µM
C#CCOCCOCCOCCNc1nc(N2CCN(C(=O)CCCCCCCCCCNC(=O)[C@H]([C@@H](C)CC)n3cc(CCCCN=C(N)N)nn3)CC2)nc(N2CCN(C(=O)CCCCCCCCCCNC(=O)[C@H]([C@@H](C)CC)n3cc(CCCCN=C(N)N)nn3)CC2)n1,nt,50µM,nt,nt,i[2.33 µM],nt
CCOC(=O)c1cc(-c2ccccc2)sc1NC(=O)CC,?,i,21.2µM,i,56.2µM,i
Cc1nnc(SCC(=O)Nc2ccc(N3CCOCC3)cc2)o1,i,i,i,i,50µM,i
COc1ccc(NC(=O)C(NC(=O)/C=C\c2ccc3c(c2)OCO3)c2ccccc2)cc1 (stereo not given),i,i,nt,i,i,nt
Cc1ccc2c(c1)[C@@H]1CN(C)CC[C@@H]1N2S(=O)(=O)c1ccc([N+](=O)[O-])cc1,i,?,i,?,?,i
CC(=O)NN1C(=O)/C(=C\c2ccc(C)cc2)SC1=S,i,i,i,i,i,i
COc1ccc(-c2cn3nc(N4CCCC(C(=O)Nc5cc(C)ccc5C)C4)sc3n2)cc1 (stereo not given),i,i,nt,?,?,nt
O=C(CSc1nnc(NC(=O)C2CC2)s1)Nc1ccc2c(c1)OCCO2,i,i,i,i,i,i
CC(C)C(=O)c1cn(CC(=O)NCc2ccc3c(c2)OCO3)c2ccccc12,i,i,24µM,i[11.4 µM],i,i
CN1C(=O)C(=O)/C(=C(/O)c2ccccc2)C1c1ccccc1 (stereo not given),i,i,i,i,?,i
SMILES,HP1b chromo inh,BAZ2B block,PLK1 PBD inh,JMJD2A Tudor inh,G9a block,Sfp inh
COc1cccc(S(=O)(=O)N(C)C[C@@H]2OCc3cnnn3CCCC(=O)N([C@H](C)CO)C[C@@H]2C)c1,nt,nt,i,nt,nt,nt
COc1ccc(S(=O)(=O)n2nc(-c3ccco3)nc2NCc2ccc(OC)c(OC)c2)cc1,i,i,nt,i,?,nt
Cc1ccc(S(=O)(=O)Cn2nnnc2C(C(C)C)N2CCSCC2)cc1 (stereo not given),i,i,i,i,35µM,i
COc1ccc(NC2CCCN(C(=O)C3(C)CCCCC3)C2)cc1 (stereo not given),i,31.6µM,i,i,nt,i
CCCN(Cc1nnc(-c2ccccc2Cl)o1)C(=O)c1oc2ccccc2c1C,i,i,i,i,i,nt
Cc1ccc(C(C)C)c(OCC(=O)Nc2ccc3c(c2)nc(CN2CCCC2)n3C)c1,i,11.2µM,i,?,44.7µM,?
O=C(CSc1nc2ccccc2c(=O)n1-c1ccc(F)cc1)Nc1cc(S(=O)(=O)N2CCOCC2)ccc1Cl,i,i,i,i,i,i
O=C(O)CCc1ccc(-c2cccs2)n1Cc1ccco1,i,50µM,i,?,?,25µM
O=C(O)c1ccc(N=Nc2c(O)[nH]c3ccc(Br)cc23)cc1,i,79µM,?,?,i[2.33 µM],10µM
Cc1[nH]c2ccccc2c1CCCO,i,i,i,i,i,i
CN1CCc2cc(O)c(O)cc2C(c2ccccc2)C1 (stereo not given),i,i,i,i,10.6µM,nt
CCC(C)(C)C1CCc2c(sc(N)c2C(N)=O)C1 (stereo not given),i,?,i,?,?,i
COc1ccc(-n2c(=O)/c(=C\c3cccs3)s/c2=C(/C#N)C(=O)N2CCN(C)CC2)cc1,i,i,i,i,50µM,i
CCOc1ccc(-n2nc(CO)c(C(=O)NCc3cccs3)n2)cc1,i,i,nt,i,i,nt
Cc1ccc(C(=O)N[C@H](C(=O)OCc2cc(=O)n3c(n2)sc2ccccc23)C(C)C)cc1,i,i,i,i,40µM,i
CCc1cccc(NC(=O)C2CCCN2S(=O)(=O)c2ccc3nc(-c4ccccc4)[nH]c3c2)c1 (stereo not given),i,i,nt,i,i,nt
Cc1cc(C(=O)OCC(=O)Nc2ccc(F)c(F)c2F)c(C)o1,i,i,?,20µM,i,i
O=S(=O)(NCc1cccc(Br)c1)c1ccc(-c2cc(C(F)(F)F)on2)s1,i,i,nt,i,i,nt
CCOC(=O)c1cc([N+](=O)[O-])cc([N+](=O)[O-])c1Sc1ncnc2nc[nH]c12,i,nt,21.2µM,i,nt,nt
COc1ccc(CSc2nc3ncccc3[nH]2)cc1,i,i,nt,i,i,nt
Cc1cc(C)n(-c2ncccc2[N+](=O)[O-])n1,i,i,i,i,nt,i
C#CCOCCOCCOCCNc1nc(N2CCOCC2)nc(N2CCN(C(=O)[C@H](CC(N)=O)n3cc([C@@H](N)C(C)C)nn3)CC2)n1,i,nt,i,i,nt,nt
O=C(/C=C/c1ccc2c(c1)OCCCO2)c1ccc2ccccc2c1O,25.1µM,10µM,i,28.2µM,11.2µM,39.8µM
CC(=O)c1ccccc1OC(=O)COc1ccc(Cl)cc1C,i,i,21.2µM,i[11.4 µM],i,i
COc1ccc(C2C3=C(CC(C)(C)CC3=O)Oc3ncn(CC(C)C)c(=N)c32)cc1 (stereo not given),i,i,i,i,i,i
Cc1ccc(S(=O)(=O)N2CN(CC3CCCO3)c3nc4ccccc4nc32)cc1 (stereo not given),i,i,i,i,28µM,i
CC(C)c1ccccc1NC(=O)C1C2C=CC(C2)C1C(=O)O (stereo not given),i,i,i,i,nt,?

# High-throughput results: PubChem, National Center for Advancing Translational Sciences (NCATS)
